Assay results as given in article PMC4336329 (PLoS ONE, 2015).
Among all 310,000 compounds or so, about 14,000 (4.5%) showed an effect of 50% or more. Effects have a minus sign here. The sample holds strong results, similar compounds and a random draw of the others, so the mix is not that of the screen.

Each compound was assayed against human ether-à-go-go-related gene (hERG) potassium channel (human, UniProt Q12809) (assay: primary screen, population patch clamp on CHO cells stably expressing hERG; higher = less effect of the substance).
Sequence of human ether-à-go-go-related gene (hERG) potassium channel (Q12809 whole entry, looked up): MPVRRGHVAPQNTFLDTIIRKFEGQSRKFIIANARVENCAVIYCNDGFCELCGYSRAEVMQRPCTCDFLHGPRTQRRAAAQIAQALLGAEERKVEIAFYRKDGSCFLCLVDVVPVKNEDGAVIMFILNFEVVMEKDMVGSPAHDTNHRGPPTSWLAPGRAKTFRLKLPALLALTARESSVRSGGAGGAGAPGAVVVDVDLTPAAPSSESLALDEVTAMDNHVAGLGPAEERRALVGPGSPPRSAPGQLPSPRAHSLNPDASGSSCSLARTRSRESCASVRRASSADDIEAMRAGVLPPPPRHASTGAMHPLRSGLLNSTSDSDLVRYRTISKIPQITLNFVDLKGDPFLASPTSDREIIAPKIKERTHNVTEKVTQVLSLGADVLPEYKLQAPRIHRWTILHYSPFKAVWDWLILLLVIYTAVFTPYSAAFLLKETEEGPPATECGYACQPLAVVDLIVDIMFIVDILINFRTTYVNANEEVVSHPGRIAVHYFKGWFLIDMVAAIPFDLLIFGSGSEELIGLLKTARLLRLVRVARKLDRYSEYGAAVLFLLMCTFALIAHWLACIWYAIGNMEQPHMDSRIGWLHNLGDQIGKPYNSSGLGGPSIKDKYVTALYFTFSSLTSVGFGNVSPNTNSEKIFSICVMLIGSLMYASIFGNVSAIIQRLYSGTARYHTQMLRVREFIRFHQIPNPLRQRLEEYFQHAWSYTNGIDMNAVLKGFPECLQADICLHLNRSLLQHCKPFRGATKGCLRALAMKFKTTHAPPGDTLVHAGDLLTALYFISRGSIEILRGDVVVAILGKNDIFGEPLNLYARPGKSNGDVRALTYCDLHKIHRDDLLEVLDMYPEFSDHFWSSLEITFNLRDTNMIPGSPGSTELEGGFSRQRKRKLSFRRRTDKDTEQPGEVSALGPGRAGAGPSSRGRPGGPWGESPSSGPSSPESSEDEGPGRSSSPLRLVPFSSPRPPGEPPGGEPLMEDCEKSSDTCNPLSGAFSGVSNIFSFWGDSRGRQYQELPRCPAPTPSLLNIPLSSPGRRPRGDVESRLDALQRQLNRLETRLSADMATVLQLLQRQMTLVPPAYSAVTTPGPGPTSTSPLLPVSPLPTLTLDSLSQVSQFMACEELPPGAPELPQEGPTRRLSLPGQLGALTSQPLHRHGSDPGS
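Note: peak tail current of the secondary pulse compared with the same well before compound.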

| SMILES | hERG current change (%, negative = inhibition) at 10uM |
| --- | --- |
| CN(C)c1ccc(-c2nnn(CC(=O)Nc3ccccc3N3CCOCC3)n2)cc1 | -15.1% |
| COc1ccc(-n2cccc2/C=C/[N+](=O)[O-])cc1 | -50.4% |
| CCn1c(SCc2ccccc2)nnc1C1CCCCC1 | -11.2% |
| CCCCn1c(O)c(C=Nc2c(C)n(C)n(-c3ccccc3)c2=O)c(=O)[nH]c1=O | 4.96% |
| COc1cc2c3nnc(-c4ccc(F)cc4)c-3cn(Cc3ccc(F)cc3)c2cc1OC | -28.5% |
| COc1ccc(OC)c(CNc2ccc([N+](=O)[O-])cc2C)c1 | 3.55% |
| Fc1cccc(Cl)c1CSc1nnc(CNc2ccccc2)o1 | -21.5% |
| COc1ccc(CNCCC(c2ccc(F)cc2)c2ccc(OC(C)C)cc2)cc1OC (centres unmarked) | -73% |
| COC(=O)CC(=O)Cc1nc(N)nc(Nc2ccc(C)c(C)c2)n1 | -9.22% |
| O=C(Nc1ccccc1Cc1ccccc1)c1ccccc1F | -4.48% |
| CCCNC(=O)c1onc(CSc2ccc(F)cc2)c1C(=O)NCCC | 5.35% |
| Cc1ccc(C(=O)N/C(=C\c2ccc(Cl)cc2)C(=O)NCC2CCCO2)cc1 (centres unmarked) | -49% |
| Cc1cccc(C2=NOC(=O)/C2=C\c2ccccc2F)c1 | 9.48% |
| CCN(CC)CCn1c(SCC(=O)NCc2ccco2)nc2c(sc3ccccc32)c1=O | -68.2% |
| N#Cc1cccc(NC(=O)COC(=O)CCc2ccc(S(=O)(=O)N3CCOCC3)cc2)c1 | -60.1% |
| Cc1cc(C)n(CCCNC(=O)C2CCC(=O)N(CCc3ccc(Cl)cc3)C2)n1 (centres unmarked) | -54.7% |
| OC(COc1ccc2cc(Br)ccc2c1)CN1CCOCC1 (centres unmarked) | -48.4% |
| CN1CCN(c2nc(-c3ccccc3Cl)nc3ccccc23)CC1 | -73.8% |
| CCN1C(=O)CC(N2CCN(c3cccc(OC)c3)CC2)C1=O (centres unmarked) | 14.1% |
| Cc1cc(N2CCN(Cc3ccc4c(c3)OCO4)CC2)n2ncnc2n1 | 7.64% |
| O=C(NCc1ccccc1)c1ccc(Br)o1 | 8.67% |

| SMILES | hERG current change (%, negative = inhibition) at 10uM |
| --- | --- |
| COc1ccc(O)c(CN2CCC(n3nccc3NC(=O)c3ccccc3Cl)CC2)c1 | -40.6% |
| CCOc1ccccc1CNC(=O)Cn1ccc2cc(S(=O)(=O)N3CCCCCC3)ccc21 | 10.4% |
| O=S(=O)(Nc1ccc(Cl)nn1)c1ccccc1 | 12.7% |
| O=C(CN(CC1CCCO1)C(=O)CNS(=O)(=O)c1ccc(Cl)cc1)NCCc1ccccc1 (centres unmarked) | -20.8% |
| Cc1cc(C)cc(NC(=O)CSc2nc3[nH]ncc3c(=O)[nH]2)c1 | 11.8% |
| CN(CC(=O)Nc1ccc(Cl)c(C(F)(F)F)c1)C(=O)C1CC(=O)N(Cc2ccco2)C1 (centres unmarked) | -20.1% |
| Cc1ccccc1NC(=O)CN(C)S(=O)(=O)c1cccs1 | 2.52% |
| CC(=O)N=c1scc(-c2ccccc2)n1-c1cccc(O)c1 | 7.32% |
| CC(C)(C)NCC(O)COCc1ccc(Cl)cc1.Cl (centres unmarked) | -24.6% |
| CC1(C)C(=O)Nc2ccccc2N1C(=O)COC(=O)c1ccc(Cl)c(S(=O)(=O)NCc2ccccc2)c1 | -12.8% |
| O=C(COc1cccc(-n2cnnn2)c1)N1CCOCC1 | 2.13% |
| O=C(Cc1n[nH]c(=O)c2ccccc12)Nc1cccc(S(=O)(=O)N2CCCCCC2)c1 | -57.8% |
| Cc1ccc(S(=O)(=O)N2CCC(C(=O)NCCN3CCOCC3)CC2)cc1C | 8.7% |
| CCc1ccc2[nH]c3nc(N/N=C/c4ccc(O)cc4O)nnc3c2c1 | 3.31% |
| CCOC(=O)c1cnc2ccc(C)cc2c1NCCO | -66.4% |
| COC(=O)c1c(C)nn(-c2ccc(F)c(Cl)c2)c1-c1cc(C)on1 | -4.39% |
| O=C(CN1CCN(c2ccc(Cl)cc2)CC1)Nc1ccc(F)cc1 | -60.9% |
| Cc1cccc(NC(=O)c2ccccc2OCC(=O)N2CCOCC2)c1C | -6.62% |
| Cc1noc(C)c1S(=O)(=O)N1CCCC(C(=O)Nc2ccc(Cl)cn2)C1 (centres unmarked) | -26% |
| O=C(Nc1ccncc1)c1cc(S(=O)(=O)N2CCOCC2)ccc1Cl | -46.6% |
